PNC assembly inh – High Content Assay for Compounds that inhibit the Assembly of the Perinucleolar Compartment | PC3M PTB-GFP, PNC prevalence imaging, 16 h; hits give low values | activity change (PNC), negative = inhibition, % at 10 µM | 140,000 compounds, 3.1% hits | AID 2417, 2010;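 active means readout at or below -70, meaning at least 70% loss of cells showing the perinucleolar compartment, a nuclear body marking cancer cells; inconclusive means readout between -30 and a set limit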
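PC3M cells stably expressing PTB-GFP, 750–1000 cells/well, treated 16 h at 37 °C with compound (23 nl of library stock), in duplicate. After paraformaldehyde fixation and Hoechst stain, imaged at 20x; PNC prevalence scored by image analysis.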
IMPase inh – qHTS Assay for Identifying the Cell-Membrane Permeable IMPase Inhibitors; CHO-M1 cells, IP1 accumulation, HTRF TR-FRET ratio; inhibition (IP1 accumulation), % at 46.1 µM; 120,000 tested, under 10 active; active means well fitted curve in the direction sought with a large enough effect in the signal ratio, not every such curve was filed as active; inconclusive means small, poorly fitted or top-dose-only effect, or a change in a side signal; inactive means no such curve, though single readings can be large or run the other way; the % refers to the signal ratio;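 further: cells stimulated with carbachol in lithium chloride buffer; higher means more IMPase inhibition seen as more IP1 and lower FRET ratio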
Target sequence (P97697 whole entry, looked up): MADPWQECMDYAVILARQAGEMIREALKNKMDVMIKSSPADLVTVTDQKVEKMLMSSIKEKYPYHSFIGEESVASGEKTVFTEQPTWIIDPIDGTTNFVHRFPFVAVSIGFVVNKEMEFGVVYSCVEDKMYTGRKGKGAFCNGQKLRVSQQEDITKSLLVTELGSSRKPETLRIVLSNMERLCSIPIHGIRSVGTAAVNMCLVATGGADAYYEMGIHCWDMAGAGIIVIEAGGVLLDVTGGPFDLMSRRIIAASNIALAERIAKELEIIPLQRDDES
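The IP-One HTRF competitive assay in carbachol-stimulated CHO-M1 cells quantifies cellular IP1. Compounds spanned up to 46 uM final, and activity is expressed as AC50 from concentration-response fits of the ratio and donor data.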
LMNA splice mod – qHTS Assay for Modulators of Lamin A Splicing; AID 1487, 2009; Potency, µM (highest dose often 46.1 µM), most hits filed as inhibitors; HeLa LMNA splicing GFP/RFP minigene ratio, 48 h; 200,000 compounds, 0.01% hits; active means well fitted inhibition curve with a large enough effect in the signal ratio, with a control signal flat, not every such curve was filed as active; inconclusive means small, poorly fitted or top-dose-only effect, or effect the other way, or a change in a side signal; the % refers to the signal ratio
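S3 HeLa cells stably expressing lamin A-EGFP splicing minigene plus DsRed2, 600 cells/well, 48 h compound exposure at 37C. Laser-scanning cytometry; analysed as GFP (500-530 nm)/RFP (575-640 nm) total intensity ratio; 0.5% DMSO vehicle.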
A number is an active result; n = inactive; u = inconclusive; x = not tested or not shown. Many of the other results were omitted from the sample, so hits are more common in it than they were.

SMILES	PNC assembly inh	IMPase inh	LMNA splice mod
COc1ccccc1-n1c(O)c(C=NCc2ccc3c(c2)OCO3)c(=O)[nH]c1=O	-107	n	n
CCc1nn(CC(=O)N2CCN(Cc3ccc4c(c3)OCO4)CC2)c(=O)c2cc3occc3n12	n	n	u
C[C@H](CCC(=O)O)[C@H]1CC[C@@H]2[C@H]3[C@@H](CC[C@@]21C)[C@]1(C)CC[C@H](O)C[C@@H]1C[C@@H]3O	x	n	u
C=CCn1c(O)c(C(C)=Nc2ccc(N(CC)CC)cc2)c(=O)[nH]c1=O	n	n	u
Oc1ccc2c3c1O[C@@H]1c4[nH]c5c(c4C[C@@]4(O)[C@@H](C2)N(CC2CC2)CC[C@]314)C[C@]1(O)[C@@H]2Cc3ccc(O)c4c3[C@@]1(CCN2CC1CC1)[C@H]5O4	x	n	x
CCOC(=O)c1c(C)n(Cc2ccccc2)c2ccc(OCC(O)Cn3nc(C)nc3C)cc12 (stereo not given)	n	n	n
O=c1c2ccccc2ncn1-c1ccc([N+](=O)[O-])c(C(F)(F)F)c1	n	x	n
O=C(COc1ccc(Cl)cc1)NC1CN2CCC1CC2 (stereo not given)	n	n	n
N[C@@H](Cc1cc(O)c(O)cc1O)C(=O)O	x	n	x
C=CCn1c(O)c(C(CC)=NC(C)c2ccccc2)c(=O)[nH]c1=O (stereo not given)	-94	n	n
O=c1[nH]c(=S)n(-c2ccc(Cl)cc2)c(O)c1C=Nc1ccc(N2CCOCC2)cc1	x	x	n
CN1C(=O)C(=Cc2ccc(N3CCCCC3)o2)C(=O)N(C)C1=S	-100	n	n
Cc1ccc(S(=O)(=O)N2CCC(=O)N(CCOC(=O)Nc3cccc(Cl)c3)CC2)cc1	n	x	u
COc1cccc(-n2c(O)c(C=NCc3ccc4c(c3)OCO4)c(=O)[nH]c2=O)c1	n	n	n
O=c1[nH]c(=O)n(C2CCCCC2)c(O)c1C=Nc1ccc(N2CCOCC2)cc1	-97	x	u
COc1ccc(OCC(=O)N2CCN(Cc3ccc(SC)cc3)CC2)cc1	x	n	n
COc1ccc(OCC(=O)N2CCN(C(C)C)CC2)cc1	-100	u	n
O=C1CN=C(c2ccccc2)c2oc3ccc(Br)cc3c2N1	u	n	n
CCOP(=S)(OCC)SCC(=O)NC(C)(CC)C(=O)O (stereo not given)	-111	n	n
CCCC[N+]1(C)[C@@H]2CC(OC(=O)[C@@H](CO)c3ccccc3)C[C@H]1[C@H]1O[C@H]12 (stereo not given in full)	x	n	x
C[C@@]12CC[C@H]3[C@@H](CC[C@@H]4C[C@H](O)CC[C@]43C)[C@H]1CC[C@H]2O	x	n	x
COc1ccc(CCNCc2ccccn2)cc1OC	n	n	n
S=C1NCCN1	-85	x	n
CCCCn1c(O)c(C(CC)=NC(C)c2ccccc2)c(=O)[nH]c1=O (stereo not given)	n	n	n
CCCc1nc2ccc(Br)cc2c(=O)n1-c1ccc([N+](=O)[O-])c(C(F)(F)F)c1	-96	n	u
SMILES	PNC assembly inh	IMPase inh	LMNA splice mod
CCN(CC)c1ccc(C=C2C(=O)N(C)C(=S)N(C)C2=O)o1	n	x	n
S=C(S)N1CCCC1	x	n	u
C=CCn1c(O)c(C(C)=Nc2ccc(N(C)C)cc2)c(=O)[nH]c1=O	-91	n	u
CCc1ccc(-n2c(O)c(/C=N/N3CCCCC3c3cccnc3)c(=O)[nH]c2=O)cc1 (stereo not given)	-100	n	n
COc1ccc(CCNCc2ccc(F)cc2)cc1OC	-106	n	n
Cc1ccccc1-n1c(O)c(/C=N/N2CCCCC2c2cccnc2)c(=O)[nH]c1=O (stereo not given)	n	x	u
C[N+]12CCC(CC1)[C@@H](OC(=O)C(O)(c1ccccc1)c1ccccc1)C2	x	n	u
CCOC(=O)c1c(C)n(Cc2ccccc2)c2ccc(OCC(O)Cn3nc(C)cc3C)cc12 (stereo not given)	-80	x	u
C=C(C)c1cccc(C(C)(C)NC(=O)NC2CN3CCC2CC3)c1 (stereo not given)	-94	n	u
NC(=O)c1ncn([C@H]2O[C@@H](CO)[C@@H](O)[C@@H]2O)n1	x	n	u
COc1cccc(OC)c1C1=NCC(=O)Nc2c1oc1ccc(Br)cc21	-119	u	u

Screening results: PubChem BioAssay, National Center for Advancing Translational Sciences (NCATS)
